Compound activity (PubChem)
Most compounds without a hit are left out; they make up all but 3.9% or so of the library.
HepG2 tox-1: counter-screen for TGF-b inhibitors: cytotoxicity in HepG2 cells; 410,000 tested, 0.76% active; Potency, µM (doses to about 46.1 µM), usual class: cytotoxic; HepG2 CAGA-GFP viability, ATP luminescence, 18 h; AID 588856
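CellTiter-Glo luminescence gave cytotoxicity after 18 hours at 37 degrees C. The cells were HepG2 CAGA-GFP in 1% FBS DMEM, stimulated with 500 pg/mL TGF-beta after compound addition. %Activity was normalised to no-cell wells (complete cell-killing) and DMSO (no toxicity), and curves were fitted and classified.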
HT1080-NT tox: kills 2HG-producing HT-1080-NT fibrosarcoma cells; HT-1080-NT fibrosarcoma viability, CellTiter-Glo ATP luminescence, 48 h; Potency, µM (series often up to 46.1 µM), most hits filed as cytotoxic; 360,000 tested, 1.6% active;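 note: NT is the 2HG producing partner of a matched IDH1 knockdown line; nearly all actives have a fitted effect of over 55% in size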
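A 48-hour cytotoxicity screen used HT-1080-NT cells plated 2 hours before compound delivery. ATP-based CellTiter-Glo luminescence measured viability, normalized to DMSO and no-cell controls.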
S2 tox: viability counter-screen for ATXN expression inhibitors | S2 cells (HEK-293 line with an ATXN2-luciferase reporter) viability, CellTiter-Fluor protease fluorescence, 24 h | Potency, µM (titrated, usually from 56.7 µM), most hits filed as cytotoxic | 400,000 tested, 0.49% active | AID 651635; note: nearly all actives have a fitted effect of over 40% in size
ATXN2 expr inh: ATXN2 expression inhibition. HEK-293 ATXN2-luciferase reporter, luminescence, 24 h. Potency, µM (titrated, usually from 57 µM), usual class: inhibitors. 360,000 tested, 0.72% active. AID 1745845; note: nearly all actives have a fitted effect of over 55% in size
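ATXN2-luciferase reporter cells (luciferase flanked by upstream and downstream ATXN2 gene portions) were treated 24 h at 37 °C with compounds at up to 57 uM. SteadyGlo luminescence gave expression; GF-AFC fluorescence gave viability.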
HT1080 IDH1KD tx: kills HT-1080 cells with IDH1 knockdown. HT-1080 IDH1 knockdown viability, ATP luminescence, 48 h. Potency, µM (doses to about 46.1 µM), usual class: cytotoxic. 360,000 tested, 2% active
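Knockdown cells (IDH1KD HT-1080) received compounds 2 h after plating at 750 cells/well and were kept 48 h at 37 °C in 5% FBS RPMI. A CellTiter-Glo luminescence read gave % activity for curve fitting.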
TGFb inhibitor: TGF-b pathway inhibition; HepG2 CAGA-GFP TGF-b/SMAD3 reporter, GFP fluorescence, 18 h; TGF-beta stimulated, 500 pg/mL final; Potency, µM (top dose mostly 46.1 µM), hits mostly inhibitors; 410,000 tested, 1.2% active; AID 588855; note: nearly all actives have a fitted effect of over 65% in size
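GFP signal (ex488/em500-530) from TGF-beta-stimulated HEPG2 CAGA-GFP cells, 500 pg/mL final, 18 h at 37 degrees C in DMEM plus 1% FBS, normalized to unstimulated and DMSO-stimulated controls.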
TGFb confirm: TGF-b pathway inhibition, cherry-pick retest; 1,600 tested, 63% active; Potency, µM (doses to about 46.1 µM), most hits filed as inhibitors; HepG2 CAGA-GFP TGF-b reporter, GFP fluorescence, 18 h; cells stimulated with TGF-beta, 500 pg/mL; shares compounds with TGFb inhibitor; note: nearly all actives have a fitted effect of over 65% in size
HepG2 tox-2: toxic to HepG2 cells in TGF-b counterscreen; shares compounds with TGFb inhibitor; HepG2 CAGA-GFP viability, ATP luminescence, 18 h; cells stimulated with TGF-beta, 500 pg/mL; Potency, µM (titrated, usually from 46.1 µM), hits mostly inhibitors; 1,600 tested, 27% active; note: nearly all actives have a fitted effect of over 70% in size
CCL64 TGFb inh: TGF-b inhibition, CCL64 orthogonal assay. AID 720536. CCL64 CAGA-GFP reporter, TGF-b stimulated, GFP fluorescence, 18 h. 1,600 tested, 41% active. shares compounds with TGFb inhibitor. Potency, µM (series often up to 46.1 µM), most hits filed as inhibitors; note: nearly all actives have a fitted effect of over 65% in size
TGFb COP inh: blocks TGF-b signaling in HepG2 COP reporter | shares compounds with TGFb inhibitor | HepG2 COP-GFP TGF-b reporter, GFP fluorescence, 18 h; cells stimulated by added recombinant TGF-beta | Potency, µM (series often up to 46.1 µM), usual class: inhibitors | 1,600 tested, 3% active; note: nearly all actives have a fitted effect of over 70% in size
Of the large screens only hits and unclear results are named; the others gave an inactive call (follow-up assays come after a bar, where shown). Calls come from the whole dose curve; as a rule, active = well fitted curve in the direction sought with a large enough effect; inconclusive = small, poorly fitted or top-dose-only effect, or another doubt; inactive = no such curve, though single readings can be large; an effect the other way counts as inactive or inconclusive.

COc1ccc(C2/C=C\CN(C(=O)C3CCCCC3)C(C)C(=O)N2Cc2ccc(F)cc2)cc1 (stereo unspecified)	TGFb inhibitor inconclusive (no result: HT1080-NT tox, S2 tox, ATXN2 expr inh, HT1080 IDH1KD tx)
COc1ccc(S(=O)(=O)Nc2ccc(F)c(F)c2)cc1Cl	HT1080-NT tox inconclusive, HT1080 IDH1KD tx inconclusive, TGFb inhibitor 10µM | TGFb confirm inactive | HepG2 tox-2 inactive | CCL64 TGFb inh inactive | TGFb COP inh inactive
CCn1c(=O)c(C(=O)Nc2nc3ccccc3[nH]2)c(O)c2ccccc21	HT1080-NT tox 7.31µM, HT1080 IDH1KD tx 10.3µM, TGFb inhibitor 2µM | TGFb confirm inactive | HepG2 tox-2 inconclusive | CCL64 TGFb inh inconclusive | TGFb COP inh inactive
CCN(C(=O)c1ccc2c(c1)N(Cc1cccc(Cl)c1)C(=O)c1ccccc1S2=O)c1ccccc1 (stereo unspecified)	S2 tox inconclusive, TGFb inhibitor inconclusive (no result: HT1080-NT tox, HT1080 IDH1KD tx)
CCOc1cc(C(=O)Nc2ccc3nc(Nc4cccc(Cl)c4)cc(C)c3c2)cc(OCC)c1OCC	none (no result: HT1080-NT tox, HT1080 IDH1KD tx)
Cc1[nH]c2ccccc2c1CCNCc1ccc(C=CC(=O)NO)cc1	none (no result: HepG2 tox-1, HT1080-NT tox, S2 tox, HT1080 IDH1KD tx, TGFb inhibitor)
O=C(Cn1ncc(Cl)c(Cl)c1=O)NCC1CCCCC1	HT1080-NT tox inconclusive, ATXN2 expr inh inconclusive, HT1080 IDH1KD tx inconclusive, TGFb inhibitor inconclusive (no result: S2 tox)
Clc1ccc(NCc2nc3ccccc3n2CCOc2ccccc2)cc1	TGFb inhibitor inconclusive (no result: HT1080-NT tox, HT1080 IDH1KD tx)
COc1cc(CN2CCC(C(=O)NC(c3ccc(F)cc3)c3ccc4ccccc4n3)CC2)cc(OC)c1 (stereo unspecified)	HepG2 tox-1 5.6µM, HT1080-NT tox 2.3µM, S2 tox inconclusive, HT1080 IDH1KD tx 3.3µM, TGFb inhibitor 3.5µM | TGFb confirm inconclusive | HepG2 tox-2 15µM | CCL64 TGFb inh 8.2µM | TGFb COP inh inconclusive
CCOc1ccc(CCN2C(=S)N([C@@H](CC(C)C)CN3CCCC3CN3C(=S)NC[C@@H]3Cc3ccc(O)cc3)C[C@@H]2CC(C)C)cc1 (stereo partly specified)	S2 tox inconclusive, HT1080 IDH1KD tx inconclusive, TGFb inhibitor 4.47µM | TGFb confirm 11.6µM | HepG2 tox-2 inactive | CCL64 TGFb inh inconclusive | TGFb COP inh inactive
Cc1ccc(S(=O)(=O)c2cn(CC(=O)Nc3ccc4c(c3)OCO4)c3ccc(F)cc3c2=O)cc1	S2 tox inconclusive, TGFb inhibitor inconclusive (no result: HT1080-NT tox, HT1080 IDH1KD tx)
CCOC(=O)c1cc(C)n(CC2CCC(C(=O)Nc3cccc(C)c3)CC2)c1C (stereo unspecified)	TGFb inhibitor inconclusive (no result: HT1080-NT tox, S2 tox, ATXN2 expr inh, HT1080 IDH1KD tx)
CCOc1ccc(NCc2nc3ccccc3n2CCOc2ccccc2)cc1	S2 tox inconclusive, HT1080 IDH1KD tx inconclusive, TGFb inhibitor 20µM | TGFb confirm 14.6µM | HepG2 tox-2 inactive | CCL64 TGFb inh inactive | TGFb COP inh inactive
CCOC(=O)c1ccccc1Nc1cn(C(C)=O)c2ccccc12	HT1080-NT tox inconclusive, HT1080 IDH1KD tx inconclusive
COc1ccc2cc(-c3ccccc3F)ncc2c1	TGFb inhibitor inconclusive | TGFb confirm inactive | HepG2 tox-2 inactive | CCL64 TGFb inh inactive | TGFb COP inh inactive
Fc1cccc(CCN2C(=S)NC[C@@H]2CC2CCCCC2)c1	S2 tox inconclusive, TGFb inhibitor 14µM | TGFb confirm 16µM | HepG2 tox-2 inactive | CCL64 TGFb inh inconclusive | TGFb COP inh inactive
